IL1B secr inh: qHTS for Inhibitors of Inflammasome Signaling: IL-1-beta AlphaLISA Primary Screen; actives 4.7% (n = 360,000); AID 743279, 2014; activity change, % at 57.5 µM; THP-1 LPS/ATP IL-1B secretion, AlphaLISA, 16 h; active compounds read low; in the data active = activity change below about -50%; inconclusive = mostly about -30% to -49%
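Secreted IL-1B measured by AlphaLISA bead assay after 16 h compound exposure of THP-1 cells; compounds (final up to 57.5 uM) added 1 h before LPS (250 ng/mL) and ATP (1.25 mM) stimulation; lower signal means less secretion.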
uPA surface inh: qHTS for Inhibitors of Cell Surface uPA Generation. cell surface uPA generation assay, qHTS. actives 0.31% (n = 330,000). Potency, µM (highest dose often 38.3 µM), without a hit: at the top dose activity change, negative = inhibition, hits mostly inhibitors; active = well fitted inhibition curve with a large enough effect; inconclusive = small, poorly fitted or top-dose-only effect; inactive = no such curve, though single readings can be large or run the other way; tested in mouse RAW 264.7 cells; note: potency is the fitted concentration of half-maximal effect; nearly all actives have a fitted effect of over 55% in size
DT40 TDP1 CPT: qHTS for Inhibitors of human tyrosyl-DNA phosphodiesterase 1 (TDP1): qHTS in cells in presence of CPT; chicken DT40 Tdp1-/-;hTDP1 cells + 20 nM CPT, ATP luminescence, 48 h; Potency, µM (series often up to 46.2 µM), for inactives: at the top dose activity change, negative = growth inhibition, usual class: inhibitors; actives 12% (n = 420,000); AID 686979, 2013; note: potency is the fitted concentration of half-maximal effect; nearly all actives have a fitted effect of over 55% in size
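Chicken DT40 Tdp1-/- cells stably complemented with human TDP1 were seeded at 400 cells/well in medium containing 20 nM camptothecin, exposed to pin-transferred compounds, and grown at 37 °C for at least 48 hr. Viability was read as ATP luminescence.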
HT1080 IDH1KD tx: qHTS for induction of synthetic lethality in tumor cells producing 2HG: qHTS for the HT-1080-IDH1KD cell line. HT-1080 IDH1 knockdown viability, ATP luminescence, 48 h. Potency, µM (series often up to 46.1 µM), inactives show at the top dose activity, negative = toxicity, hits mostly cytotoxic. actives 2% (n = 360,000);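 note: potency is the fitted concentration of half-maximal effect; 0% = DMSO wells and -100% = cell-free medium wells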
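Viability of IDH1-knockdown HT-1080 fibrosarcoma cells was assessed by CellTiter-Glo after 48 h at 37 °C with titrated compound; concentration-effect curves were classified by fit quality and response size.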
HT1080-NT tox: qHTS for induction of synthetic lethality in tumor cells producing 2HG: qHTS for the HT-1080-NT fibrosarcoma cell line; HT-1080-NT fibrosarcoma viability, CellTiter-Glo ATP luminescence, 48 h; Potency, µM (top dose mostly 46.1 µM), inactives show at the highest dose activity, negative = less viability, hits mostly cytotoxic; actives 1.6% (n = 360,000);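 note: NT is the 2HG producing partner of a matched IDH1 knockdown line; potency is the fitted concentration of half-maximal effect; 0% = DMSO-treated cells and -100% = media-only wells without cells; nearly all actives have a fitted effect of over 55% in size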
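HT-1080-NT; 750 cells/well; 5% FBS RPMI; 48 h compound, 37 degrees C; CellTiter-Glo luminescence; curve fitting and curve-class assignment.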
TDP1 cell noCPT: qHTS for Inhibitors of human tyrosyl-DNA phosphodiesterase 1 (TDP1): qHTS in cells in absence of CPT; DT40 Tdp1-/- hTDP1 cells, no CPT, ATP luminescence, 48 h; Potency, µM (doses to about 46.2 µM), for the others: top-dose activity change, negative = growth inhibition, usual class: inhibitors; actives 15% (n = 420,000); note: potency is the fitted concentration of half-maximal effect; nearly all actives have a fitted effect of over 55% in size
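Camptothecin absent (DMSO only). Human TDP1-complemented DT40 knockout cells, 400 cells/well, 37 °C for minimum 48 hr; ATP measured via CellTiter-Glo, 30 min dark incubation, luminescence.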
The depositor's hits bear a star; ? = inconclusive; . = no result shown; [ ] = another dose, or the depositor's remark. This is a sample that favours compounds with a hit; in the whole collection about 19% have one here. Unless noted, calls come from the whole dose curve; as a rule, active = well fitted curve in the direction sought with a large enough effect; inconclusive = small, poorly fitted or top-dose-only effect, or another doubt; inactive = no such curve, though single readings can be large; an effect the other way counts as inactive or inconclusive. Unless noted, % is set by controls: 0 for no effect and ±100 for the full control effect.

SMILES	IL1B secr inh	uPA surface inh	DT40 TDP1 CPT	HT1080 IDH1KD tx	HT1080-NT tox	TDP1 cell noCPT
COc1ccc(-n2cc(CNC(C)c3ccncn3)c(-c3cccc(F)c3)n2)cc1 (configuration not stated)	-23.1	0.4%	?	-13.6%	-12.0%	25.9µM*
O=c1cc(-c2ccccc2F)oc2ccccc12	-29.0	-6.3%	?	-6.5%	-1.0%	?
CC(=O)Nc1ccc(-c2ccnc3c2CC(C(=O)Nc2cccnc2)O3)cc1 (configuration not stated)	-7.8	.	5.17µM*	13µM*	13µM*	3.66µM*
Clc1cccc(Cc2c(-c3cccc(Cl)c3)nc3c4ccccc4ccn23)c1	31.9	.	?	2.2%	3.3%	16.4µM*
N#Cc1ccccc1C[C@H](N)C(=O)NC[C@H]1O[C@@H](n2cnc3c(N)ncnc32)[C@H](O)[C@@H]1O	22.3	.	-14.7%	7.1%	7.3%	-5.4%
CCCCNC(=O)c1nn2c(C(F)(F)F)cc(-c3ccc(OC)cc3)nc2c1Br	24.8	-0.8%	23.1µM*	-5.7%	-13.1%	?
Cc1ccsc1C(=O)N1CCCC(C(=O)c2cc(F)ccc2F)C1 (configuration not stated)	0.0	-10.0%	?	10.9%	?	23.1µM*
N#Cc1ccccc1NC(=O)C(=O)NCC(c1ccc2c(c1)OCO2)N1CCOCC1 (configuration not stated)	.	.	-1.9%	.	.	-17.8%
O=C(Nc1cccc(F)c1)N1CCc2nc(NCc3cccc(Oc4ccccc4)c3)ncc2C1	75.4	.	?	?	23.1µM*	14.6µM*
CCc1nc2c(OCc3ccccc3)cccn2c1N(Cc1ccccc1)C(C)=O	-14.0	.	18.4µM*	-13.8%	-7.0%	?
CCc1cc2c(COC(=O)c3c(C)noc3C)cc(=O)oc2cc1O	22.9	1.3%	?	-9.7%	-8.8%	10.3µM*
COc1ccc(NC(=O)N(C)C[C@H]2Oc3c(NC(=O)Nc4ccc(C(F)(F)F)cc4)cccc3C(=O)N([C@H](C)CO)C[C@@H]2C)cc1	?	0.5%	16.4µM*	?	?	13µM*
CN(C)c1cc(-c2cccc(NS(C)(=O)=O)c2)ncn1	.	.	-24.9%	.	.	-6.1%
CS(=O)(=O)c1cccc(NC(=O)C2CC2)c1	13.1	-2.6%	-10.9%	23.4%	11.4%	-0.2%
O=C1CCC/C1=c1\s/c(=C/c2cccnc2)c(=O)n1-c1ccccc1	-73.2*	-2.6%	?	-0.7%	1.6%	?
Brc1cccc(-c2nnc(SCc3nc4ccccc4[nH]3)o2)c1	-55.5*	-10.2%	?	-1.6%	11.4%	?
COc1ccc(NC(=S)NC2CCN(Cc3ccccc3)CC2)cc1OC	-9.9	0.7%	-8.4%	-5.4%	-0.4%	?
COc1cccc(CC2(CO)CCCN(Cc3ccc(OC)c(C)c3OC)C2)c1 (configuration not stated)	0.0	?	18.4µM*	-9.5%	-13.0%	16.4µM*
COc1ccc(C(=O)N/N=C/c2ccc(OC)c(CN3CCCc4ccccc43)c2)cc1	?	-13.1%	-24.4%	-2.5%	-13.3%	?
c1ccc(CNc2cc(-c3cccnc3)ncn2)cc1	.	.	-5.8%	.	.	-14.5%
COCCn1c(SCC(=O)c2ccc(C)cc2)nc2cc(C(=O)NC3CCCC3)ccc2c1=O	.	.	5.6%	.	.	-3.7%
COc1ccc(NC(=O)c2cc(S(=O)(=O)NCCC3=CCCCC3)ccc2F)cc1	.	.	25.9µM*	.	.	23.1µM*
CC(SCC(=O)Nc1ccccc1Br)c1nc2ccccc2c(=O)[nH]1 (configuration not stated)	19.0	-6.0%	?	-4.0%	-3.0%	-24.7%
CC(=O)Nc1cc([N+](=O)[O-])ccc1OCc1ccccc1	11.8	5.4%	?	9.3%	1.2%	?
CCc1ccc(C(=O)c2cn(CC(=O)Nc3ccc(OC)cc3)c3cc4c(cc3c2=O)OCO4)cc1	.	.	-16.3%	.	.	-9.1%
SMILES	IL1B secr inh	uPA surface inh	DT40 TDP1 CPT	HT1080 IDH1KD tx	HT1080-NT tox	TDP1 cell noCPT
CCOC(=O)C1(C(N)=O)OC1(c1ccc(Cl)cc1)c1ccccc1Cl (configuration not stated)	8.1	5.3%	3.4%	0.7%	-1.6%	-16.3%
CCOC(=O)c1c(-c2ccccc2)oc2ccc(OC(C)C(=O)O)cc12 (configuration not stated)	-11.4	-3.2%	0.9%	-6.4%	0.0%	-11.6%
CCOc1ccc(Nc2ccnc3cc(Cl)ccc23)cc1	-24.7	-8.6%	?	?	?	?
COc1ccc(-n2cnc(=S)[nH]c2=S)cc1	?	-2.2%	0.581µM*	-9.2%	?	0.326µM*
COc1ccc(-n2cnc3cc(C(=O)NCCC4=CCCCC4)ccc32)cc1	.	.	18.4µM*	.	.	?
Cc1ccc(CSCc2ccc(C(=O)NC3CC3)o2)cc1	12.4	-2.4%	?	?	?	23.1µM*
COc1ncc2nc(-c3ccc(F)cc3)c(=O)n(Cc3cccs3)c2n1	.	.	-2.1%	.	.	4.3%
O=C(NCCCCl)C1CC(=O)N(CCc2ccc(F)cc2)C1 (configuration not stated)	-11.9	-1.4%	7.2%	1.2%	16.7%	-16.0%
O=C(Nc1cccnc1)c1sc(Nc2ccccc2)nc1-c1ccccc1	-12.0	4.0%	?	-0.8%	0.1%	?
